In all, about 59,000 sequences were measured (the read-out: median about -0.00055, lowest 2% from about -2 on). The sample as a whole holds a higher share of the lowest values than the screen did.

A short description of the test: Identification of proteins required for the processing of the EWS-FLI1 nascent transcript.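 Further: robust z of luciferase light less the median z of siRNAs with the same seed.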 The conditions noted are these: TC32 Ewing sarcoma NR0B1-luc vs CMV-luc (EWS-FLI1 target promoter against control promoter), 48 h; screened at 20 nM (by protocol). An outline of the steps:
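Genome-wide siRNA screen (Ambion v4.1, three siRNAs per gene, 20 nM final, RNAiMax) in Ewing sarcoma TC32 cells carrying NR0B1-promoter or CMV-promoter luciferase; OneGlo luciferase read 48 h post-transfection. Data normalized, z-score-MAD transformed and seed-adjusted.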
The sequence UGAUGUUCAGCAUCUUCUC against UBTF showed a seed-corrected z-score of -0.484.
Then UGAUUAUUAGGUACUACCC against RCN2, with -2.4; and AAACUGGUUGGAGUUGUUG against ITGB2, with 0.512; and AAGGUGAUAAGUACAGUCA against LINC00977, with 0.26.
Then UAUGCAUAAACGGUCUUCA against SH3BGR, with -0.25; and UCUCGUUUAUCUACAUCUC against AUTS2, with 0.181.
Turning to UCUGGUGGUGGUCUGAGUC against ZFP64, the seed-corrected z-score is -3.19.
For UGUCAUGCAAUAAGAAUCU against NLGN4Y the value was 0.297.
Sequence AGAGAUACAAGGUUUGAUC against ARG2 showed a seed-corrected z-score of -0.0393.
Then UCUGAUCUCACGGAUGAAG against RASEF, with 0.117; and UUUGGUAUCUCCGACCACC against UCP2, with 0.898; and UUCUCCAUCAAAUUAGCCG against LIN52, with 0.578.
For UUCGCUGACUCUGUAACCC against CACNB4 the value was -0.0786; for UUCGACCCAAGGUUUGUGC against DBF4, 0.865; for UUUCUUAGAUGAGACAUUG against EBLN2, -12.2.
For UGAGGUACUCGCUUUCCUG against TCTE1 the value was -0.587; for UUUUCAAACAGGUAACAGC against ATM, 0.359.
As to UGAACCUCUAGACUCAUAG against ZDBF2, the seed-corrected z-score was -0.0347.
For UUGGUAUCCAAAGACGAUG against RTKN2 the value was -0.918.
For UGCUUUAUUAUUAAUGGAC against PABPC3 the value was -0.79; for UACUGAGUAGUAGUUGGGC against DISP3, -2.25; for AAACUGGUCAUCAUCCACC against SIKE1, 0.42.
For UAAUCUAAUCCUUCUAAAG against PCDHGA7 the value was 1.3; for AUCUGGAUCGCUCAGCUCC against TMEM235, 0.0464; for UCUCGGUCGAUGAAGUACC against KCTD7, -3.05.
For the sequence UAGGUCGAAAGAACUCAGC against PEX3, the seed-corrected z-score is -0.0828.
UAACCUUCAACUCGCUGCC against NYNRIN yielded a seed-corrected z-score of -1.01.
Then AACACUAUUUAGCUCAUUC against TARBP1, with 0.0464; and AUAAUCACACUGUCAACUG against ACAA2, with -0.323; and UUCGAUAGUCUGUUUCUGC against SLK, with -2.56.
For UUUAUAGUCAAUGGUAUUG against TAF1D the value was -0.19; for ACAGAUAUAGGAGAAAGCC against NUMBL, 0.00267; for UGUUGGAUAAGGUUAGAAC against ZNF34, 0.0223.
Then UCGUUUACCAAACAGUUUC against BTK, with -0.0928.
Sequence UUGGAACAUAUUGGGAUCG against DDN yielded a seed-corrected z-score of -0.0544.
For UUCUCCGUUUCUGUUAUGC against SYCP2L the value was 0.199.
Then UGAUGUCCAACACCAGUCC against ADCY3, with 1.37.

Values taken from PubChem BioAssay AID1159506 (National Center for Advancing Translational Sciences (NCATS), 2015).
